Laboratory results published in PubChem BioAssay AID602281 (The Scripps Research Institute Molecular Screening Center, 2012).
Where “and” joins values, the source holds several entries; their conditions need not be identical. Equal entries are not always repeated. Screen size: about 360,000 compounds; about 2,900 (0.81%) were called active. The sample holds actives, similar compounds and a random draw of the others, so the mix is not that of the screen.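 Rule for the calls: active = inhibition above the mean inhibition across every tested compound plus 3 SD (cut at about 22% in these data); inactive = the rest.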 Some structures have more than one record in an assay (separate samples or runs), and their calls can disagree.

biological target: Perilipin-5 (Homo sapiens) + 1-acylglycerol-3-phosphate O-acyltransferase ABHD5 (Homo sapiens) (UniProt Q00G26+Q8WTS1); test: ABHD5-PLIN5 interaction inhibitors, primary screen, cell lysate, split luciferase complementation, luminescence (AID 602281);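 note: 0% = DMSO only wells and the 100% control is not disclosed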; conditions: Split G. princeps luciferase complementation, 4 h, at 4 µM, stronger effect = higher value
Sequence (Q00G26 whole entry, looked up): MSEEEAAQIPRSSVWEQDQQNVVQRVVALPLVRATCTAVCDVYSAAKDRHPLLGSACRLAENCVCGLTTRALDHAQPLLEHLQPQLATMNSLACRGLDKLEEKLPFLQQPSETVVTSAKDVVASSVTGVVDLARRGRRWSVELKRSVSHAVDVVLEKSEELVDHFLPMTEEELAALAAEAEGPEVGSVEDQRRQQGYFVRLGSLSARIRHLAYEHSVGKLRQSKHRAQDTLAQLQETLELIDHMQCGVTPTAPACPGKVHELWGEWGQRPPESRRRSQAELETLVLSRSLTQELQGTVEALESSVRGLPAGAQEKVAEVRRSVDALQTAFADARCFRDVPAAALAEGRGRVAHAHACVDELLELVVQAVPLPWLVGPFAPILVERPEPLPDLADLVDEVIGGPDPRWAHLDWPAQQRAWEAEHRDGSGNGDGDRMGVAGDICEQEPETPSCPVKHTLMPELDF
Sequence (Q8WTS1 whole entry, looked up): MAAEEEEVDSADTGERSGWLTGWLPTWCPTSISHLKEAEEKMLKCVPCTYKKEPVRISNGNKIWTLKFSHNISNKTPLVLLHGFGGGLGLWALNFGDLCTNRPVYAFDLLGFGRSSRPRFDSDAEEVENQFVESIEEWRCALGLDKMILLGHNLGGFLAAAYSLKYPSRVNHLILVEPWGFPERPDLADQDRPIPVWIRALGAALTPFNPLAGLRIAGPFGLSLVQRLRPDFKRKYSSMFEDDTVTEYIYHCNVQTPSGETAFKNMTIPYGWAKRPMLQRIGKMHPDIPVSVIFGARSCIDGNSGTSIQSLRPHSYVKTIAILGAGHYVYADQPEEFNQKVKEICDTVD

SMILES	inhibition
O=C(c1cccc(F)c1)N1CCC(O)(c2cccnc2)CC1	0.25% (inactive)
NC[C@H](Cc1ccccc1)NCCc1cc(C(F)(F)F)cc(C(F)(F)F)c1	5.8% (inactive)
O=C(NCCCN1CCOCC1)C1CCCN(S(=O)(=O)N2CCCCC2)C1 (stereo not drawn)	-6.18% (inactive)
O=C(CNC(=O)C12CC3CC(CC(C3)C1)C2)OCC(=O)N1CCCCC1	-6.36% (inactive)
O=C1c2cccnc2C(Nc2ccc(S(=O)(=O)N3CCCCCC3)cc2)N1Cc1ccccc1 (stereo not drawn)	-3.06% (inactive)
Cc1cccc(-c2ncc(CN3CCC(CO)(CCCc4ccccc4)CC3)cn2)c1	12.2% (inactive)
CC(=O)c1c(C)[nH]c(C(=O)COc2ccc3c(C)cc(=O)oc3c2)c1C	-4.41% (inactive)
CN(C)CCCN(C(=O)c1ccc(S(=O)(=O)N2CCCCCC2)cc1)c1nc2ccc(Br)cc2s1	22.3% (active)
Cc1ccc2nc(-c3ccco3)c(Cc3cccc(Cl)c3)n2c1	32.1% (active)
COc1ccc(-c2nnc3n2CCCCC3)cc1	2.02% (inactive)
COCCN1CCn2c(nc3cc(NS(C)(=O)=O)ccc32)C1	3.04% (inactive)
CCN(CCCNC(=O)CCn1c(=O)[nH]c2ccsc2c1=O)c1ccccc1	-1.79% (inactive)
CC1CCCN(CC(=O)Nc2cc(Cl)ccc2Oc2ccccc2)C1 (stereo not drawn)	-6.16% (inactive)
NC(=O)c1ncn([C@@H]2O[C@H](CNCc3cnc(N4CCOCC4)s3)[C@@H](O)[C@H]2O)n1	-2.34% (inactive)
CCC1CCCCN1C(=S)Nc1ccc(S(=O)(=O)Nc2ncccn2)cc1 (stereo not drawn)	-5.25% (inactive)
CC(=O)N(c1ccc2oc(=O)sc2c1)S(=O)(=O)c1ccc(C)cc1	36.7% (active)
CCCCCNC(=O)C1C(=O)Nc2ccccc2C(=O)N1C(C)(C)C (stereo not drawn)	4.37% (inactive)
N#CCOc1ccc(C2=NO[C@@H]3[C@@H]4C[C@@H]([C@H]5C(=O)N(c6ccc7c(c6)OCO7)C(=O)[C@@H]45)[C@H]23)cc1	-3.78% (inactive)
Cc1ccc(-c2nnc(C)c(N3CC(C)OC(C)C3)n2)cc1 (stereo not drawn)	-1.84% (inactive)
CC(C)c1ccc2oc(=O)cc(CN3CCN(Cc4ccccc4)CC3)c2c1	-1.39% (inactive)
COc1ccccc1CNC(=O)c1ccc(N(C)S(=O)(=O)c2ccc(C)cc2)cc1	4.36% (inactive)
Cc1cccc(NC(=O)c2ccc3nsnc3c2)c1C	122% (active)
S=C(Nc1ccc(Br)cc1Cl)N1CCC2(CC1)OCCO2	-3.87% (inactive)
CCN(CC(=O)Nc1c(F)cccc1F)C(=O)c1ccc(-c2ccc(C(C)=O)cc2)o1	-6.21% (inactive)

SMILES	inhibition
Oc1ccc2ccccc2c1N=Nc1nccs1	22.1% (active)
O=C(/C=C/Sc1ncn[nH]1)c1ccc(Cl)cc1	57.9% (active)
Cc1ccccc1CN1C[C@@H]2C[C@@H](c3ccc4nsnc4c3)N3CCC[C@@]23C1=O	0.89% (inactive)
CCCCN1C(N)=NC[C@@H]1Cc1ccccc1	4.61% (inactive)
CSc1nc(-c2ccccc2)nc(C(Cl)Cl)n1	-6.27% (inactive)
COc1ccc(NC(=O)CN(C)C(=O)/C=C/c2cn(Cc3ccccc3)nc2-c2cccnc2)cc1	0.58% (inactive)
OC1CSc2nc3ccccc3n2C1 (stereo not drawn)	1.22% (inactive)
COCCNC(=O)c1ccc(Cn2c(SCC(=O)NCC3CCCO3)nc3ccc(Br)cc3c2=O)cc1 (stereo not drawn)	-3.04% (inactive)
COc1ccc(/C(O)=C2\C(=O)C(=O)N(Cc3ccco3)C2c2ccc(OC)cc2OC)cc1 (stereo not drawn)	28.9% (active)
CCCc1nc2ccccc2n1C(C)C(=O)NC(C)(C)C (stereo not drawn)	5.62% (inactive)
COc1ccc(C(=O)/C=C/Nc2ccccn2)cc1	0.9% (inactive)
Cc1c(CCOC(=O)CC23CC4CC(CC(C)(C4)C2)C3)sc[n+]1Cc1ccc([N+](=O)[O-])cc1	19% (inactive) and 24.3% (active)
CC(C)C1Cc2[nH][nH]c(=O)c2C(c2ccc(Cl)cc2)O1 (stereo not drawn)	4.21% (inactive)
Cc1ccc(S(=O)(=O)N[C@H](CO)C(C)C)cc1	2.76% (inactive)
CC1CC(C)CN(S(=O)(=O)c2cccc3nonc23)C1 (stereo not drawn)	-3.19% (inactive)
Cc1ccc(Cc2c(-c3ccccc3)nc3ccc(Cl)cn23)cc1	-3.87% (inactive)
Nc1nc(NC(=O)/C=C/c2ccccc2)nn1-c1ccccc1	3.41% (inactive)
Nn1c(SCC(=O)NC2CCCc3ccccc32)nnc1C1CC1 (stereo not drawn)	10.4% (inactive)
Cn1cc(S(=O)(=O)N2CCN(c3ccc(F)cc3)CC2)c(=O)n(C)c1=O	2.58% (inactive)
Cc1ccc(S(=O)(=O)N(C)C)cc1NC(=O)c1ccccc1Br	-0.6% (inactive)
CCCc1cc(-c2n[nH]c(=S)n2CC)c2ccccc2n1	-2.69% (inactive)
CCOc1ccc(NC(=S)NC(=O)/C=C/c2ccc(OC)cc2)c([N+](=O)[O-])c1	2.26% (inactive)
COc1ccc(C2NC(=S)NC3=C2CCc2ccccc23)cc1OC (stereo not drawn)	-20.7% (inactive)
CC(=O)NC1CCN(CC(=O)Nc2nccs2)CC1	6.01% (inactive)

SMILES	inhibition
COC(=O)[C@@]1(Cc2ccc(OC)cc2)[C@H]2c3cc(C(=O)N4CCCC4)n(Cc4ccc(OC(F)(F)F)cc4)c3C[C@H]2CN1C(=O)c1ccccc1	18.3% (inactive)
COc1cc(SC)ccc1C(=O)Nc1nc(C)cs1	-0.45% (inactive)
O=S(=O)(Nc1nccs1)c1ccc2c(c1)OCCO2	-5.22% (inactive)
O=C(Cc1ccccc1Cl)N1CCOCC1	1.3% (inactive)
O=[N+]([O-])c1ccc(S(=O)(=O)Nc2cccc(-c3ccc(N4CCCC4)nn3)c2)cc1	-6.73% (inactive)
CCc1nc(C)cn1S(=O)(=O)c1cc([N+](=O)[O-])ccc1Cl	4.39% (inactive)
Cc1cn(C2C=CC(CO)O2)c(=O)[nH]c1=O (stereo not drawn)	6.6% (inactive)
Cc1ccc(NC(=S)N2CCN(c3ncccn3)CC2)cc1C	5.22% (inactive)
N#Cc1ccccc1S(=O)(=O)N1CCN(Cc2c(O)ccc3ccccc23)CC1	27.7% (active)
COC(C[C@@H]1O[C@@H]1C(=O)[C@H](C)OCc1ccccc1)OC	-0.78% (inactive)
CC(C)OCCCNC(=O)CNC(=O)c1cccs1	3.5% (inactive)
COC(=O)c1c(C)oc2ccc(N(C(=O)Oc3ccccc3)S(=O)(=O)c3ccccc3)cc12	-1.45% (inactive)
O=C(CCNS(=O)(=O)c1ccccc1C(F)(F)F)Nc1ccncc1	3.18% (inactive)
COc1cc(/C=C/CNC[C@H]2O[C@@H](n3cnc(C(N)=O)n3)[C@H](O)[C@@H]2O)ccc1O	9.45% (inactive)
N#C/C(=C(\O)C(F)(F)F)c1nnc2n1CCCCC2	4.79% (inactive)
O=C(Nc1ccccc1Cl)/C(Cl)=C(\Cl)S(=O)c1ccccc1 (stereo not drawn)	81.7% (active)
COCCNC(=O)CN(Cc1ccco1)C(=O)CCC(=O)Nc1nccs1	7.43% (inactive)
COc1ccc(CCNC(=O)c2nnc(CS(=O)(=O)c3ccccc3)o2)cc1OC	23.8% (active)
CCN1/C(=C\c2ccc3ccccc3[n+]2CC)Sc2cc(C)ccc21	28.2% (active)
COCCCNC(NC(=O)c1ccc(C)cc1)C(Cl)(Cl)Cl (stereo not drawn)	-2.85% (inactive)
O=C(CN1CCN(c2ccccc2F)CC1)c1ccc2c(c1)OCO2	1.72% (inactive)
CCCC/C=C/c1cccc2nncn12	-0.29% (inactive)
CC(=O)Oc1ccc(C)cc1N1C(=O)c2ccc(C(=O)O)cc2C1=O	0.33% (inactive)
COc1ccc(C(=O)c2c3ccc([N+](=O)[O-])cc3[n+]([O-])n2CCCN)cc1	-9.06% (inactive)

SMILES	inhibition
CCN1CCN(C(=O)C2CCCN(S(=O)(=O)c3ccc(OC)c(OC)c3)C2)CC1 (stereo not drawn)	7.45% (inactive)
O=C(CNc1ccc(F)cc1F)NC(=O)NCc1ccco1	-0.2% (inactive)
CC1CCCC(NC(=O)COC(=O)c2ccccc2C(=O)N(C)C2CCCCC2)C1C (stereo not drawn)	1.5% (inactive)
COc1ccc(S(=O)(=O)N2CCN(C(=O)NC3CCCCC3)CC2)cc1	-2.23% (inactive)
COC(=O)/C=C\C(=O)Nc1cccc([N+](=O)[O-])c1	41% (active)
Cc1nc2sc(C(c3ccco3)N3CCC4(CC3)OCCO4)c(O)n2n1 (stereo not drawn)	22.7% (active)
CC(=O)c1c(C)n(-c2ccc(N(C)C)cc2)c2ccc(OCC(N)=O)cc12	-5.31% (inactive)
CC(C)(C)C(=O)N1CCC[C@@]1(CO)C(=O)O	0.41% (inactive)
CC1=NNC(=O)C1CC(=O)N/N=C/c1ccncc1 (stereo not drawn)	0.97% (inactive)
OC(CNCC1CCCO1)Cn1c2ccc(Br)cc2c2cc(Br)ccc21 (stereo not drawn)	27.7% (active)
CN(C)c1cc(N)c2ccccc2n1 (tested in a mixture with another compound)	-3.32% (inactive)
O=C(Nc1nnc(Cc2ccc(Cl)cc2)s1)c1cccnc1	10% (inactive)
CC(=O)N[C@H]1[C@H]([C@H](O)[C@H](O)CO)OC(C(=O)O)=C[C@@H]1O	1.93% (inactive)
COc1ccc(C(=O)CCC(=O)Nc2cccnc2)c(OC)c1	-5.28% (inactive)
CC1CCN(C(=O)CCc2nnc3ccc(NCc4ccco4)nn23)CC1	7.83% (inactive)
Cc1ccc(SC(CC(=O)c2ccc(C(C)(C)C)cc2)C(=O)O)cc1 (stereo not drawn)	84.9% (active)
CN(CC(=O)Nc1ccc(F)cc1)CC(=O)Nc1ccc(Cl)c(S(=O)(=O)N2CCOCC2)c1	5.71% (inactive)
CCn1cc(C(=O)N2CC(C)CC(C)C2)c(=O)c2cc(S(=O)(=O)N3CCCC3)ccc21 (stereo not drawn)	-1.5% (inactive)
COc1ccc(C(=O)C2CCCN(C(=O)c3cc4nc(C)cc(C)n4n3)C2)cc1F (stereo not drawn)	0.49% (inactive)
Cn1c(SCC(=O)NC2CCCCC2)nnc1-c1cc2ccccc2o1	-2.37% (inactive)
CCN1CCC(O)(/C=C/c2ccc(C)cc2)C(C(=O)/C=C/c2ccc(C)cc2)C1 (stereo not drawn)	75% (active)
